High-throughput results from PubChem BioAssay.
In the library only some 4.2% were active in any assay of this set; here they are far more common.
NALP1 inh: blocks the NALP1 inflammasome reconstituted in yeast; S. cerevisiae NALP1/ASC/caspase-1 growth, X-gal OD620, 72 h; 280,000 tested, 0.61% active; inhibition, % at 10 µM; in the data active = inhibition mostly above about 24%, no sharp cut-off; inactive = mostly below about 32%
tim23-1 inh: tim23-1 yeast growth inhibition. S. cerevisiae tim23-1 growth, BacTiter-Glo luminescence, 24 h. inhibition, % at 20 µM. 330,000 tested, 1.3% active;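 active = growth inhibition of the mutant yeast at or above 50%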;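 note: temperature-sensitive mutant grown at 25 °C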
NALP3 yeast inh: blocks the NALP3 inflammasome reconstituted in yeast. Yeast reconstituted NLRP3/ASC/caspase-1, beta-gal luminescence, 24 h. inhibition, % at 10 µM. 330,000 tested, 0.39% active. AID 2825;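 active = inhibition of 50% or more; inactive = inhibition below 50%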
tim10-1 inh: growth inhibitors of tim10-1 mutant yeast; S. cerevisiae tim10-1 ts strain growth, BacTiter-Glo, 24 h; inhibition, % at 20 µM; 330,000 tested, 2.2% active; AID 463190;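 active = inhibition of at least 40%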;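 note: mutant grown at 25 °C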
PfHsp90 set2: reduces growth (ATP signal) of yeast expressing P. falciparum Hsp90. 310,000 tested, 0.32% active. S. cerevisiae expressing PfHsp90, BacTiter-Glo ATP, 48 h; yeast lacking PDR1 and PDR3 efflux regulators. inhibition, % at 9.4 µM;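 active = every replicate shows inhibition above about 80%, whatever the replicate mean, limit read from the data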
TIM10 inh: growth inhibitors of TIM10 yeast strain; S. cerevisiae TIM10 strain growth, BacTiter-Glo luminescence, 24 h; 330,000 tested, 1.4% active; inhibition, % at 10 µM;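 active = inhibition of 40% or more at the single tested concentration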;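 note: wild-type TIM10 isogenic control strain grown at permissive 25 °C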
tim10-1 confirm: tim10-1 yeast growth inhibition, confirmed. 7,400 tested, 56% active. AID 463213. shares compounds with tim10-1 inh. inhibition, % at 20 µM. S. cerevisiae tim10-1 ts strain growth, BacTiter-Glo, 24 h;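 active = inhibition of yeast growth at or above a set limit in either of two repeat tests at 20 µM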;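 note: tim10-1 mutant grown at permissive 25 °C to find synthetic lethal compounds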
Hits are given with their value; - = inactive; ? = inconclusive; . = no result given.

SMILES | NALP1 inh | tim23-1 inh | NALP3 yeast inh | tim10-1 inh | PfHsp90 set2 | TIM10 inh | tim10-1 confirm
Cc1cc(/C=C2\Sc3ccccc3N2C)cc(C)[n+]1CC1CCCO1 (centres undefined) | - | - | - | 57 | - | - | -
CCN1CCN(c2ccc(NC(=O)COc3ccc(Cl)cc3C)cc2)CC1 | . | - | - | - | - | - | .
O=C(COC(=O)c1cc(S(=O)(=O)N2CCOCC2)ccc1F)Nc1ccc(Cl)cn1 | . | - | - | - | - | - | .
CCCN(CCC)C(=O)CC(c1ccccc1)c1cc(C)ccc1O (centres undefined) | - | - | - | 46 | - | - | 34
S=C(NCC1CCCO1)Nc1ccc(Cl)c(Cl)c1 (centres undefined) | - | - | - | 41.3 | - | - | -
CC(C)(O)C#Cc1ccc(C(=O)N2CCN(c3ccc(F)cc3)CC2)cc1 | - | - | - | - | - | - | .
Cc1cc(C(=O)NNC(=O)c2ccccc2F)c2ccccc2n1 | . | - | - | - | - | - | .
COc1ccc(CSCC(=O)Nc2ccc(S(=O)(=O)N3CCCCCC3)cc2)cc1 | - | - | - | 42 | - | - | -
O=C(Nc1ccc(Br)cc1Br)c1cccc2c1C(=O)N(C1CCCCC1)C2 | - | - | - | 42 | - | - | -
C/C(=N\NC(=S)NCc1ccccc1)c1ccc(C(C)(C)C)cc1 | - | - | - | 42 | - | - | -
CN(C(=O)c1ccccc1C(=O)OCC(=O)Nc1ccc(OC(F)F)cc1)c1ccccc1 | . | - | - | 43 | - | - | -
O=S(=O)(c1ccc2c(c1)OCCO2)C1CCC(S(=O)(=O)c2c(F)cccc2F)CC1 (centres undefined) | . | - | - | - | - | - | .
COc1cccc(CNC(=S)Nc2cc(OC)ccc2OC)c1 | - | - | - | 45 | - | - | -
COc1ccc(S(=O)(=O)N2CCCCCC2)cc1 | - | - | - | - | - | - | .
COc1ccc(S(=O)(=O)Nc2cccc(S(=O)(=O)N(C)C)c2)cc1[N+](=O)[O-] | . | . | . | . | - | . | .
COc1ccc(Cc2nnc(NS(=O)(=O)c3ccc([N+](=O)[O-])cc3)s2)cc1 | - | - | - | - | - | - | .
CC(C)(C)c1cc(=O)[nH]c(SCc2ccccc2)n1 | - | - | - | 41 | - | - | -
CN1CCN(c2ccc(NC(=S)NC(=O)/C=C/c3ccco3)cc2)CC1 | - | - | - | - | - | - | .
CCOc1ccc(C(=O)/C=C/c2cc(OC)c(OC)c(OC)c2)cc1 | - | - | - | 45 | - | - | -
Cc1sc2c(c1C)C(=O)/C(=C\Nc1ccncc1)S(=O)(=O)N2C | - | - | - | - | - | - | .
CCOCCCNC(=O)NC(=O)CN1CCN(S(=O)(=O)c2ccc3c(c2)OCCO3)CC1 | - | - | - | - | - | - | .
CC(C)(C)c1csc(SCC(=O)Nc2ccc(Cl)cn2)n1 | - | - | - | 43 | - | - | -
COc1ccc(C(O)(c2ccccc2OC)C(CN2CCOCC2)c2ccccc2)cc1 (centres undefined) | - | - | - | - | - | - | .
CCCOc1ccc(N2C(=O)CC(N(CCc3ccc(OC)cc3)C(=O)c3ccccc3)C2=O)cc1 (centres undefined) | - | - | - | - | - | - | .
O=C(c1cc(COc2cccc(C(F)(F)F)c2)on1)N1C[C@@H]2CCC[C@H]1C2 | - | - | - | 45.0 | - | - | 34.3
SMILES | NALP1 inh | tim23-1 inh | NALP3 yeast inh | tim10-1 inh | PfHsp90 set2 | TIM10 inh | tim10-1 confirm
CC1CCc2nc(/C(C#N)=C/c3cccnc3)sc2C1 (centres undefined) | - | - | - | 42 | - | - | -
COC(=O)c1cc(S(=O)(=O)NCc2cc(OC)c(OC)c(OC)c2)cn1C | - | - | - | - | - | - | .
CCOc1ncccc1C(=O)Nc1ccc(C)c(S(=O)(=O)N2CCCCCC2)c1 | . | - | - | - | - | - | .
Cc1ccc(/C=N/n2c(C)nc3ccccc3c2=O)o1 | - | - | - | - | - | - | .
COc1ccc(OCC(=O)Nc2ccc(S(=O)(=O)N3CCCC3)cc2)cc1 | - | - | - | - | - | - | .
COc1ccc2c(c1)CCc1c(C(=O)N3CCCc4ccccc43)noc1-2 | - | - | - | 45 | - | - | 34
Cn1nc(-c2ccccc2)c(C(=O)Nc2ccc(C(F)(F)F)cc2)c1Cl | - | - | - | - | - | - | .
OC(CNCC1CCCO1)Cn1c2ccc(Cl)cc2c2cc(Cl)ccc21 (centres undefined) | 28 | - | - | 43 | - | - | -
Cc1cccc(NC(=O)c2ccc([N+](=O)[O-])cc2Cl)n1 | - | - | - | - | - | - | .
O=C1CN(C(=O)c2ccc(Cl)c(S(=O)(=O)N3CCc4ccccc43)c2)c2ccccc2N1 | . | - | - | - | - | - | .
CCCCCCCCCCOC(=O)Cn1c(COc2ccccc2C)[n+](C)c2ccccc21 | - | - | - | 70 | ? | - | -
CCc1c(C2(O)CCCCC2)[nH]c2ccc(C#N)cc12 | . | - | - | - | - | - | .
O=C(Nc1ccc(S(=O)(=O)NC2=NCCCCC2)cc1)c1ccc(Cl)cc1Cl | . | - | - | - | - | - | .
CCOc1ccc(N(Cc2ccc(OC)cc2)C(=O)c2ccco2)cc1 | - | - | - | 44 | - | - | -
CSc1nc(-c2ccccc2)cn1-c1ccc(NC(C)=O)cc1 | - | - | - | 46 | - | - | 31
COC(=O)C1(Cc2cc(-c3cccc(Br)c3)no2)CCN(C(=O)OC(C)(C)C)CC1 | - | - | - | 41 | - | - | -
Cc1ccc(S(=O)(=O)CCC(=O)N(CCCN2CCOCC2)c2nc3ccccc3s2)cc1 | . | - | - | 42.1 | - | - | 42.4
CN=C1N(C)C[C@@H]2[C@@H]3C(=O)N(C)C(=O)[C@@H]3[C@](C)(C(=O)OC)N12 | . | - | . | - | - | - | .
CC(C)CC(=O)NC(=S)N1CCN(c2ccc([N+](=O)[O-])cc2Cl)CC1 | - | - | - | - | - | - | .
CCOC(=O)C(NC(=O)c1ccccc1)=C1CCCCC1 | - | - | - | - | - | - | .
CCN(CC1COc2ccccc2O1)C(=S)Nc1ccc(F)cc1 (centres undefined) | - | - | - | 45 | - | - | -
CC1CCCC(NC(=O)/C=C/c2c(F)cccc2Cl)C1C (centres undefined) | . | - | - | - | - | - | .
CCCOc1ccccc1OCC(=O)Nc1ccc(S(=O)(=O)N2CCCC2)cc1 | . | - | - | - | - | - | .
O=C(CSCc1ccc(F)cc1)N1CCN(c2ccccc2)CC1 | - | - | - | - | - | - | .
Cc1ccc2cc(C#N)c(N3CCCN(C(=S)NCCCN(C)C)CC3)nc2c1 | - | - | - | - | - | - | .
Cc1ccc(OCCNc2cc(N3CCN(CCO)CC3)ccc2[N+](=O)[O-])cc1C | - | - | - | 43 | - | - | -
Cc1ccccc1Nc1nc(N)nc(CSc2nc3ccccc3s2)n1 | - | - | - | - | - | - | .
CCOC(=O)c1c(-c2ccc(C)o2)csc1NC(=O)COC(=O)c1cccs1 | - | - | - | 42 | - | - | -
